# Screens: PubChem, Johns Hopkins Ion Channel Center
# In the library only some 1.6% were active in any assay of this set; here they are far more common.
# KCNQ2 block = rat KCNQ2 potassium channel inhibitors, primary screen, cell-based, CHO-K1, FluxOR thallium flux, B-score; Potassium voltage-gated channel subfamily KQT member 2 (Rattus norvegicus), O88943; 20 min; active compounds read low; B-score at 10 µM; 310,000 tested, 1.1% active; AID 2156, 2009;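 active means fluorescence ratio B-score at most minus 3 library SDs, with starting brightness B-score within 2 library SDs, cut at about -5.5 in these data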
# KCNQ2 pot = potentiators of rat KCNQ2 potassium channel; Potassium voltage-gated channel subfamily KQT member 2 (Rattus norvegicus), O88943; CHO-K1 KCNQ2, FluxOR thallium flux fluorescence; active compounds read high; B-score at 10 µM; 310,000 tested, 0.54% active; AID 2239, 2010;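 active means fluorescence ratio B-score at least 3 SD of library B-scores, with initial fluorescence B-score within 3 of them, cut at about 5.3 in these data; same plate scores as AID 2156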;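 further: B-score of peak minus minimum over baseline fluorescence ratio after K+ and Tl+ stimulus; positive B-score means potentiation of KCNQ2 with more thallium influx and brighter signal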
# Kir21 confirm = mouse Kir2.1 channel blockers, retest, confirmation, cell-based, FluxOR thallium flux, duplicate; shares compounds with KCNQ2 pot; Kir2.1-expressing cells, FluxOR thallium flux fluorescence; active compounds read low; Tl flux remaining, % of negative control (active compounds read low), % at 10 µM; 2,300 tested, 41% active; AID 2032, 2009;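 active means Primary-screen hit whose thallium flux fell at least 3 control SD below untreated wells in both duplicates, with normal baseline fluorescence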
# HEK293 ctr = counter-screen for Kir2.1 inhibitors: effect in parental HEK293 cells. shares compounds with KCNQ2 pot. AID 2105. 2,300 tested, 19% active. FluxOR thallium flux fluorescence; 0% = unstimulated blank wells. FluxOR signal as % of negative control (100 = no effect), % at 10 µM;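 active means dye signal at least 3 control SD above or below untreated wells in both duplicates, raw fluorescence within 3, either direction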;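 further: percent is based on the flux ratio of peak minus minimum fluorescence over baseline F0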
# CHO-K1 Tl ctr = nonspecific thallium flux increase in parental CHO-K1, confirmation, counter-screen for KCNQ2 potentiator project, cell-based, FluxOR thallium flux, duplicate. shares compounds with KCNQ2 pot. parental CHO-K1 cells, FluxOR thallium flux fluorescence; zero = vehicle mean+3SD, 100% = vehicle-minus-blank window. activity increase over 3SD of controls, % at 10 µM. 1,200 tested, 43% active. AID 2282, 2010;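 active means signal rise of at least 3 SD above the untreated control mean, in both duplicate wells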;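 further: counter screen of KCNQ2 potentiator hits so any rise reflects channel-independent effects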
# KCNQ1 sel pot = human KCNQ1 channel potentiation off-target, confirmation, selectivity assay for KCNQ2 potentiator project, cell-based, CHO, FluxOR thallium flux; shares compounds with KCNQ2 pot; CHO KCNQ1 stable, FluxOR thallium flux fluorescence; beyond 3SD, as % of vehicle-control signal; activation over 3SD threshold, % at 10 µM; 1,200 tested, 28% active;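 active means fluorescence ratio rise of at least 3 SD of vehicle wells above their mean, in both replicate wells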
# Target sequence (P51787 whole entry, looked up): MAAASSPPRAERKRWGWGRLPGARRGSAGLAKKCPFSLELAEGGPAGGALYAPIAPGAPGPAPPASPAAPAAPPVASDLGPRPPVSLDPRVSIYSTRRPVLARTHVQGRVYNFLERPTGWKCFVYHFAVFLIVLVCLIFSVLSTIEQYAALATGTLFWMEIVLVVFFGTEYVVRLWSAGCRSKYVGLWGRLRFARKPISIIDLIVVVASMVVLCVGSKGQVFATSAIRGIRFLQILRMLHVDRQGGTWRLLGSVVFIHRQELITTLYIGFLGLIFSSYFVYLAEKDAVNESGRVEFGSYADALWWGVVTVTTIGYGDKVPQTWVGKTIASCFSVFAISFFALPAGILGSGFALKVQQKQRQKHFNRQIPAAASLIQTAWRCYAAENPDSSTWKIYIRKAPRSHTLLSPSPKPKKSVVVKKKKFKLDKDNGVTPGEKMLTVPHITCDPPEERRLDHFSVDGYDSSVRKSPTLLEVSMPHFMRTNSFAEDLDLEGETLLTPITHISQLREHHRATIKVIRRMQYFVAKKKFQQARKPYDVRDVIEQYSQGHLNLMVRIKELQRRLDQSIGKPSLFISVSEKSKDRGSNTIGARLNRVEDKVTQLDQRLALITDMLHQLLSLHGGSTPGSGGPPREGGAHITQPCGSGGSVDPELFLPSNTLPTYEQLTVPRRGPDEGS
# KCNQ2 pot conf = rat KCNQ2 channel potentiators, confirmation, cell-based, CHO, FluxOR thallium flux, duplicate. shares compounds with KCNQ2 pot. CHO-KCNQ2 cells, FluxOR thallium flux fluorescence. potentiation, less the hit threshold, % at 10 µM. 1,200 tested, 68% active;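 active means fluorescence ratio rising 3 SD or more over the vehicle control mean in both replicates, plus primary screen hit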;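 further: peak minus minimum thallium fluorescence divided by baseline after K/Tl stimulus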
# Kir2-1 sel = mouse Kir2.1 channel activation off-target, confirmation, selectivity assay for KCNQ2 potentiator project, cell-based, HEK293, FluxOR thallium flux. shares compounds with KCNQ2 pot. HEK293 Kir2.1, FluxOR thallium flux fluorescence. activity over 3SD threshold, % at 10 µM. 1,200 tested, 2% active. AID 2345, 2010;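 active means fluorescence ratio rise of at least 3 SD above the vehicle-control mean, seen in both replicates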
# KCNQ2 W236L MoA = potentiators of retigabine-insensitive KCNQ2 W236L, mechanism study for KCNQ2 potentiator project, cell-based, rat KCNQ2 W236L, CHO, automated patch clamp | shares compounds with KCNQ2 pot | automated patch clamp current | current increase over 3SD of negative controls (%), active compounds read high, % at 25 µM | 940 tested, 10% active;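 active means current increase at least 3 SD of the untreated controls above them in both duplicate recordings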
# Numbers stand for hits; – = inactive; · = not tested or not shown.
SMILES,KCNQ2 block,KCNQ2 pot,Kir21 confirm,HEK293 ctr,others
CCOC(=O)Cn1nc(-c2ccccc2)c2ccccc2c1=O,–,–,·,·,
COc1ccc(NC(=O)c2csc3c2CCCC3)cc1,–,·,·,·,
Cc1ccc(SCC(=O)N2N=CCC2c2ccccc2)cc1 (centres undefined),–,·,·,·,
COc1cc(OC)c(C2=NOC(C(=O)N3CCCc4ccccc43)C2)cc1Cl (centres undefined),–,–,·,·,
Cc1cc(Nc2cc(Cl)nc(Sc3ccc(NC(=O)C4CC4)cc3)n2)n[nH]1,–,·,·,·,
Cc1ccccc1C(=O)NNC(=O)C(=O)Nc1cccc(Cl)c1C,–,14,–,275%,CHO-K1 Tl ctr=–;KCNQ1 sel pot=–;KCNQ2 pot conf=21;Kir2-1 sel=–;KCNQ2 W236L MoA=–
Cc1nn(C)c(C)c1/C=C1/SC(=S)NC1=O,–,–,·,·,
CN(CCOc1ccccc1)CC(=O)Nc1ccc([N+](=O)[O-])cc1Cl,–,·,·,·,
CC1CN(C(=O)c2ccc(NS(=O)(=O)c3ccc(F)cc3)cc2)CC(C)O1 (centres undefined),–,–,·,·,
Oc1ccc(CN2CCc3ccccc3C2)c2cccnc12,–,13,32%,–,CHO-K1 Tl ctr=44;KCNQ1 sel pot=–;KCNQ2 pot conf=1.3;Kir2-1 sel=–;KCNQ2 W236L MoA=–
Cc1nn(CC(=O)NCC(C)c2ccccc2)c(=O)c2cc(-c3ccccc3)nn12 (centres undefined),–,·,·,·,
CCN(Cc1ccccc1)C(c1ccccn1)c1nnnn1C1CCCCC1 (centres undefined),–,·,·,·,
COc1ccc2c(c1)CCCN2C(N)=O,–,·,·,·,
CN(Cc1ccccc1F)C(=O)c1sccc1-c1ccccc1,–,·,54%,–,
Cc1ccc(C(=O)O)cc1N=Cc1cc(Br)cc(Br)c1O,–,10,–,–,CHO-K1 Tl ctr=–;KCNQ1 sel pot=–;KCNQ2 pot conf=31;Kir2-1 sel=–;KCNQ2 W236L MoA=–
C[C@H]1[C@H](C)CC[C@]2(C(=O)O)CC[C@]3(C)C(=CC[C@@H]4[C@@]5(C)C[C@@H](O)[C@H](O)C(C)(C)[C@@H]5CC[C@]43C)[C@H]12,–,–,·,·,
CSc1nsc(NC(=O)OCc2ccc(Cl)cc2)n1,–,5.8,–,–,CHO-K1 Tl ctr=89;KCNQ1 sel pot=–;KCNQ2 pot conf=–;Kir2-1 sel=–
CCCCCCSC1=C(C#N)C(c2ccc(C)o2)CC(=O)N1 (centres undefined),–,·,60%,–,
CCOC(=O)C(NC(=O)c1ccccc1Cl)(Nc1ccc(C)c(C)c1)C(F)(F)F (centres undefined),–,·,·,·,
CCC(NC(=S)NC1CCCCC1)c1ccc(C)cc1 (centres undefined),–,22,–,–,CHO-K1 Tl ctr=–;KCNQ1 sel pot=–;KCNQ2 pot conf=71.2;Kir2-1 sel=–;KCNQ2 W236L MoA=–
N#CCCN/N=C(\Cc1nc2ccccc2[nH]1)c1ccccc1,–,·,·,·,
Cc1ccc(S(=O)(=O)NCC(C)NC(=O)CN2CCOCC2)cc1 (centres undefined),–,–,·,·,
C=CCn1c(SCC(=O)Nc2ccccc2)nc2scc(-c3cccs3)c2c1=O,–,·,·,·,
O=C(COc1ccccc1CNCc1ccccc1)Nc1ccccc1,–,·,35%,–,
CN(Cc1ccc(C#CCCO)cc1)CC1CCCN(CCc2ccc(Cl)cc2)C1 (centres undefined),–,·,40%,–,
SMILES,KCNQ2 block,KCNQ2 pot,Kir21 confirm,HEK293 ctr,others
OCCN1CCN(C2Cc3cc(Cl)ccc3Sc3ccc(Cl)cc32)CC1 (centres undefined) (tested in a mixture with another compound),–,·,·,·,
COCCN1CCN(C(=O)C2CCC(=O)N(CCc3ccccc3)C2)CC1 (centres undefined),–,·,·,·,
COc1cccc(NC(=S)N(CCCN2CCOCC2)C(C)c2cc3ccccc3o2)c1 (centres undefined),–,·,·,·,
CC1CCN(c2nc3ccccc3nc2C(C#N)C(=O)OC2CCCCC2)CC1 (centres undefined),–,·,·,·,
COc1ccc(CNCCC(c2ccc(OC(C)C)cc2)c2ccccc2OC)cc1 (centres undefined),–,·,29%,–,
COc1cccc(-c2cc(C(=O)N3CCN(C(=O)c4ccco4)CC3)on2)c1,–,·,·,·,
CC(C)CCNC(=O)CN(Cc1ccc(F)cc1)C(=O)CCC(=O)Nc1ccccn1,–,·,·,·,
Fc1cccc2sc(Nc3nnc(-c4ccccc4)o3)nc12,–,26,–,449%,CHO-K1 Tl ctr=1.3;KCNQ1 sel pot=–;KCNQ2 pot conf=62;Kir2-1 sel=1.1;KCNQ2 W236L MoA=–
Clc1ccc2c(c1)-c1nnc(Br)n1-c1ccccc1S2,–,–,66%,70%,
CC(/C=C/C(=O)c1ccc(C)cc1)=C\c1ccccc1,–,·,·,·,
O=[N+]([O-])c1ccc(O)c2ncccc12,–,8.7,–,–,CHO-K1 Tl ctr=36;KCNQ1 sel pot=–;KCNQ2 pot conf=34;Kir2-1 sel=–;KCNQ2 W236L MoA=–
c1ccc2c(c1)nc(NCc1ccc3c(c1)OCO3)n2CCN1CCOCC1,–,·,·,·,
O=C(NCc1ccc(Cl)cc1)c1ccccc1CCc1ccccc1,–,–,·,·,
Cc1ccc(S(=O)(=O)N(C)c2ccc(C(=O)NCC(c3cccs3)N3CCOCC3)cc2)cc1 (centres undefined),–,·,·,·,
CC(=O)c1ccc(N2CCN(C(=O)c3ccc(Cl)c(NC4=NC5CS(=O)(=O)CC5S4)c3)CC2)cc1 (centres undefined),–,–,·,·,
C/C(=N\NC(=O)COc1ccccc1-c1ccccc1)c1ccccn1,–,·,·,·,
CCSC1=C(C#N)C(c2ccc(C)o2)CC(=O)N1 (centres undefined),–,·,·,·,
COc1ccc(C(=O)NNC(=O)C(=O)Nc2ccc(C)cc2)cc1,–,27.8,–,234.0%,CHO-K1 Tl ctr=5.7;KCNQ1 sel pot=–;KCNQ2 pot conf=7.6;Kir2-1 sel=–;KCNQ2 W236L MoA=–
CCOC(=O)C1CCN(C(=O)COC(=O)Cc2ccc(Cl)cc2)CC1,–,–,·,·,
CCCCn1c(N)c(N(CC)C(=O)CCc2ccccc2)c(=O)[nH]c1=O,–,–,·,·,
CN1CCN(c2ccccc2NC(=O)c2ccc(F)cc2)CC1,–,–,·,·,
Cc1ccc(CNc2ncc(-c3ccc4c(c3)OCO4)n2C)cc1,-6,–,22%,–,
Cn1c(NCc2ccc(Cl)cc2)nc2ccccc21,–,·,25%,–,
Cc1csc(NC(=O)c2cc3c(s2)CCCC3)n1,–,7.3,–,–,CHO-K1 Tl ctr=96;KCNQ1 sel pot=–;KCNQ2 pot conf=–;Kir2-1 sel=–;KCNQ2 W236L MoA=–
CCN(CC(=O)NCc1ccncc1)S(=O)(=O)c1ccc(OC)cc1,–,·,·,·,
